gsp antagonist – gsp mutant antagonism | gsp-mutant cells, cAMP HTRF, 30 min | Potency, µM (series often up to 76.9 µM), for the others: top-dose activity change, negative = inhibition, usual class: inhibitors | 340,000 tested, 0.4% active; calls by dose curve; cell line not stated here;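 further: intracellular cAMP measured with PDE inhibitor Ro 20-1724 present during compound exposure; potency means the concentration at half of the fitted maximal effect; on the % scale 0 is the no-effect control and ±100 the full control effect; nearly all actives have a fitted effect of over 65% in size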
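Measurement of cellular cAMP by homogeneous time-resolved fluorescence following a 30 min compound exposure at 37C. The PDE inhibitor […] was present throughout; the assay buffer was DPBS with 0.05% BSA and 0.005% Tween 20.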
gsp ag – activates gsp, the McCune-Albright syndrome mutation; Potency, µM (titrated, usually from 76.9 µM), for the others: at the highest dose activation (cAMP increase), usual class: activators; 340,000 tested, 0.13% active; gsp mutant cells, cAMP HTRF, 30 min; active means well fitted activation curve with a large enough effect; inconclusive means small, poorly fitted or top-dose-only effect, or another doubt; inactive means no such curve, though single readings can be large or run the other way; cell line not stated here;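 further: phosphodiesterase inhibitor Ro 20-1724 added with compounds to block cAMP breakdown; potency means the concentration at half of the fitted maximal effect; nearly all actives have a fitted effect of over 60% in size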
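Cells stably selected in G418 were plated at 2000/well, grown 16-24 hr, then given compounds in DMSO with the PDE inhibitor […] (300 uM solution added) for 30 min at 37C; cAMP was read by HTRF.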
RXFP1 ag – activates the human relaxin receptor RXFP1; 370,000 tested, 0.3% active; AID 2676; Potency, µM (top dose mostly 57.5 µM), inactives show at the highest dose activation, hits mostly activators; HEK293T-RXFP1 cAMP TR-FRET, 30 min; response scale: percent of porcine relaxin response, buffer zero; Q9HBX9; active means well fitted activation curve with a large enough effect; inconclusive means small, poorly fitted or top-dose-only effect; further: potency means the concentration at half of the fitted maximal effect; on the % scale 0 is the no-effect control and ±100 the full control effect; nearly all actives have a fitted effect of over 60% in size
Target sequence (Q9HBX9 whole entry, looked up): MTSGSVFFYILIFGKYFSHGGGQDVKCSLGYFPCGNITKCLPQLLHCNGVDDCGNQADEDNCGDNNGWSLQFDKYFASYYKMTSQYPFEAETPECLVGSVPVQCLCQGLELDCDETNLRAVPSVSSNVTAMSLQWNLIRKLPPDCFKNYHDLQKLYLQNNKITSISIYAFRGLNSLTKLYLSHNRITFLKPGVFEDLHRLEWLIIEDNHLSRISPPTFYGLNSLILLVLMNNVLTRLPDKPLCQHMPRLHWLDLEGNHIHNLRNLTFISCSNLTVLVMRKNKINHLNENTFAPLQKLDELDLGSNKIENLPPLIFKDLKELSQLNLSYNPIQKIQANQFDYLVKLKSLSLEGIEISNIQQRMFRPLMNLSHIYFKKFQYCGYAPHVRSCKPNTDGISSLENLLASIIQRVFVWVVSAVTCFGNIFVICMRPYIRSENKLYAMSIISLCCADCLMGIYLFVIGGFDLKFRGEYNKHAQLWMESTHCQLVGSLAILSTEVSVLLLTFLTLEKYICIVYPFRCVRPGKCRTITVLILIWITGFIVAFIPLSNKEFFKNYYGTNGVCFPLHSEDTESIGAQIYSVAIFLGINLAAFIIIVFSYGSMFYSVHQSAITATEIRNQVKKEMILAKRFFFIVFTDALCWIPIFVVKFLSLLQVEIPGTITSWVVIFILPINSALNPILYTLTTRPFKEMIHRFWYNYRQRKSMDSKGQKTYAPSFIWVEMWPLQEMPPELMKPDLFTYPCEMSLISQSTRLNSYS
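cAMP rise read by TR-FRET after 30 min, 37C compound exposure (up to 58 uM) in RXFP1-transfected HEK293 cells with Ro 20174 present. EC50 from Hill-equation fits, with 29 nM porcine relaxin as 100% and buffer as basal.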
RXFP1 antagonist – blocks the human relaxin receptor RXFP1. 350,000 tested, 0.59% active. activity change, negative = inhibition, % at 57.5 µM. HEK293-RXFP1, relaxin-stimulated cAMP HTRF, 30 min; hits give low values. Q9HBX9. AID 1259400;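 active means activity change of -60% or lower, but not beyond a set lower limit; inconclusive means change between -60% and -40%, or beyond the set limit; inactive means change above -40%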; further: on the % scale 0 is the no-effect control and ±100 the full control effect
* marks the source's active call; other numbers are inactive results; ? = inconclusive; . = no result shown; [ ] = remark or other dose. This is a sample that favours compounds with a hit; in the whole collection about 0.9% have one here.

SMILES	gsp antagonist	gsp ag	RXFP1 ag	RXFP1 antagonist
CN(C)c1cc(NC(=O)CNC(C)(C)C)c(O)c2c1C[C@@H]1C[C@H]3[C@H](N(C)C)C(=O)C(C(N)=O)=C(O)[C@@]3(O)C(=O)C1=C2O	.	.	.	8
CCOC(=O)/C(=N\Nc1ccccc1Cl)N1CC(C)OC(C)C1 (stereo unspecified)	-13%	26%	2%	-67*
Cc1ccc2nc(Cl)c(/C=N/NC(=O)c3ccccc3O)cc2c1	35µM*	-11%	1%	-11
Cc1cc(SCC(=O)Nc2ccccc2)nc(C)n1	4%[15.4 µM]	-4%	1%	-6
COc1nc(Cl)cn(-c2ccc(C)cc2)c1=O	11%	-17%	2%	-2
COc1ccc2c(c1)CCc1c(C(=O)N3CCCc4ccccc43)noc1-2	40µM*	-5%	-1%	-20
CC(C)(C)OC(=O)N1CCC(c2c(C(=O)NCc3cccs3)cnn2-c2ccc(F)cc2F)CC1	.	.	0%	-27
Cc1ccc(NC(=O)/C(C#N)=C/c2cc(C)n(-c3ccc(Br)cc3)c2C)cc1C	.	.	0%	-63*
CC1=C/C(=N\OS(=O)(=O)c2ccccc2)C(C)=CC1=O	28µM*	-29%	-3%	?
COc1ccc(CCNc2oc(COc3ccc(Br)cc3)nc2C#N)cc1OC	40µM*	-25%	2%	-62*
COC(=O)c1cc(Cl)ccc1NS(=O)(=O)C(F)(F)F	.	.	.	12
CCC(=O)N1CCN(c2ccc(NC(=O)c3cc4ccccc4o3)cc2Cl)CC1	20µM*	6%	4%	-33
COc1ccc2oc(=O)c(-c3csc(Nc4ccc(O)cc4)n3)cc2c1	25µM*	0%	-3%	-39
Cc1ccc(O)c(NC(=O)CCS(=O)(=O)c2nc(-c3cccs3)cc(C(F)(F)F)n2)c1	.	.	6%	-30
CCc1ccccc1N1C(=O)N(CC(=O)c2ccc(Cl)cc2)c2ccccc2S1(=O)=O	.	.	3%	.
COc1ccc2c(c1)O[C@@H](c1cccc(C(F)(F)F)c1)[C@H](OC(=O)Nc1ccc(OC(F)F)cc1)C2=O	11µM*	8%	4%	.
COc1ccc2c(c1)c1c(c(=O)n(CCc3ccccc3)c(=O)n1Cc1cccc(Cl)c1)n2C	.	.	1%	.
Cc1ccc(-n2c(SCc3nc(-c4ccc(Cl)cc4)no3)nnc2-c2ccncc2)cc1	.	.	1%	.
NS(=O)(=O)c1ccc(N2CCCCS2(=O)=O)cc1	.	.	.	25
CSc1ccc(CCNC(=O)CCc2nnc3ccc(N4CCOCC4)nn23)cc1	2%	16µM*	26%	.
CC(C(=O)NCc1ccccc1)n1cc([N+](=O)[O-])cn1 (stereo unspecified)	5%	1.6µM*	-3%	4
COc1ccc(NC(=S)NC(=O)/C=C/c2ccco2)c(OC)c1	?	-6%	1%	-81*
CC(=O)NNC(=S)NC(=O)C(c1ccccc1)c1ccccc1	2%	-18%	-2%	-13
O=C(CS(=O)(=O)c1nc(-c2ccc(Cl)cc2)cn1-c1ccccc1)Nc1cccc(Cl)c1	.	.	-1%	?
Nc1c(NC/C=C\COc2cc(CN3CCCCC3)ccn2)c(=O)c1=O	.	.	.	-13
SMILES	gsp antagonist	gsp ag	RXFP1 ag	RXFP1 antagonist
CC(C)Cn1c(N)c(C(=O)COC(=O)c2cccc(Cl)c2)c(=O)n(C)c1=O	50µM*	4%[15.4 µM]	7%	-34
Cc1cc(C(=O)CSc2nc3ccccc3c(=O)n2C)c(C)n1Cc1ccc2c(c1)OCO2	?	-10%	20µM*	-21
N#CC1(c2ccc(F)cc2)CCC(=O)CC1	.	.	.	-9
COc1ccccc1NC(=O)c1ccc2c(Cl)c3c(nc2c1)CCCC3	.	.	2%	.
Cc1nc2ccccc2c2c1CC(C)S2 (stereo unspecified)	1%	8.9µM*	8%	14
CN1CCC(NCCC(c2ccc(F)cc2)c2ccc(Cl)cc2)CC1 (stereo unspecified)	11%	-2%[15.4 µM]	0%	-86*
Cn1c2ccccc2c2nnc(SCC(=O)Nc3cccc(C(=O)O)c3)nc21	-12%	14µM*	16µM*	2
CC(C)c1ccc2oc(=O)cc(CN3CCN(c4ccc(F)cc4)CC3)c2c1	35µM*	4%	0%	-19

Compound activity (PubChem BioAssay)
